The list is not random: actives were taken first. Their share in the collection is about 2.7%.
IP6K1 inhibitor = IP6K1 kinase inhibition; IP6K1 kinase, ADP-Glo luminescence, 2 h; active compounds read low; activity change, % (series mostly up to about 58 µM); 0.81% of 140,000 active; Q92551; in the data active means activity change below about -25%; further: on the % scale 0 is the no-effect control and ±100 the full control effect
Target sequence (Q92551 whole entry, looked up): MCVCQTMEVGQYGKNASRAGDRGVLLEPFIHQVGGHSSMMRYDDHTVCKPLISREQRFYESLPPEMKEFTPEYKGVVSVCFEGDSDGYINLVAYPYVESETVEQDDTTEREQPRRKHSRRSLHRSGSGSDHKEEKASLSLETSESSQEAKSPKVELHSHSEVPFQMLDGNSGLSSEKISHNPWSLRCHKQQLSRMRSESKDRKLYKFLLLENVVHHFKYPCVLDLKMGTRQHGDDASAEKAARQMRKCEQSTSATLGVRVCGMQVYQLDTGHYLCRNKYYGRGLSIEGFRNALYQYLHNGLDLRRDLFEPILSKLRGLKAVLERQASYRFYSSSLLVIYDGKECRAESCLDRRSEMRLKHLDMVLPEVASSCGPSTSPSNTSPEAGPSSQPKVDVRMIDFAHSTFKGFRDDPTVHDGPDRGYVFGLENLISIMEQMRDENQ
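ADP-Glo luminescence measures ADP made by human IP6K1 during a 2 h RT reaction with ATP/IP6 (mix at 1.3 mM/130 uM); top library doses 57.5 and 19.1 uM final.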
KDM5B inh = inhibitors of human KDM5B histone demethylase. Potency, µM (top dose mostly 57.7 µM), usual class: inhibitors. KDM5B demethylase, FDH-coupled NADH fluorescence (FDH is formaldehyde dehydrogenase). 2.6% of 220,000 active. Q9UGL1; further: potency means the concentration at half of the fitted maximal effect; 0% is about no effect; nearly all actives have a fitted effect of over 70% in size
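KDM5BΔAP (200 nM final) in 50 mM HEPES pH 7.5, 0.01% Tween-20 was preincubated 10 min at RT with compound over a concentration range. Substrate mix (H3K4me3 12.5 µM, α-KG 25 µM, Fe²⁺, ascorbate, NAD⁺, FDH) was added, and NADH fluorescence change over 30 min gave dose-response curves.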
IP6K1 inh cnf = human IP6K1 inhibition, confirmatory; shares compounds with IP6K1 inhibitor; recombinant IP6K1 kinase, ADP-Glo luminescence, 2 h; 13% of 1,200 active; AID 1645852; Potency, µM (titrated, usually from 49 µM), for inactives: at the top dose activity change, negative = inhibition, hits mostly inhibitors; further: potency means the concentration at half of the fitted maximal effect; on the % scale 0 is the no-effect control and ±100 the full control effect; nearly all actives have a fitted effect of over 65% in size
Numbers without * were called inactive. Unless noted, the call rests on the fitted dose curve; in most records, active means well fitted inhibition curve with a large enough effect; inconclusive means small, poorly fitted or top-dose-only effect; inactive means no such curve, though single readings can be large or run the other way.

What do the screens show for `CC(=O)CC(c1ccccc1[N+](=O)[O-])c1c(O)c2ccccc2oc1=O` (configuration not stated)?
KDM5B inh: inactive

How did CSc1cccc(NC(=O)NC[C@H]2C[C@@H]3CCN2C[C@@H]3CN(C)c2ccccc2)c1 do in these assays?
IP6K1 inhibitor: -6.6; KDM5B inh: inactive

Results for Cc1cccc(OCC(=O)N2CCN(Cc3cc(=O)n4nc(-c5ccccc5Cl)sc4n3)CC2)c1 ?
IP6K1 inhibitor: -29.6*; KDM5B inh: inactive; IP6K1 inh cnf: 3.2%

What do the screens show for `COc1ccc([C@@H]2CN(C(=O)Cc3nonc3C)[C@@H]3C4CCN(CC4)[C@@H]32)cc1`?
IP6K1 inhibitor: -37.9*; KDM5B inh: inactive; IP6K1 inh cnf: -15.1%

Results for O=C(Cc1cccc(Cl)c1)N1CCN(Cc2ccccc2-c2ccccc2F)CC1 ?
IP6K1 inhibitor: 4.0

What do the screens show for `O=C1c2ccccc2C(=O)C1C(=O)C(c1ccccc1)c1ccccc1`?
IP6K1 inhibitor: -28.3*; IP6K1 inh cnf: inconclusive

Results for Cc1noc(C)c1COc1ccc(CC(=O)N2CCN(CC(=O)N3CCCCC3)CC2)cc1 ?
KDM5B inh: inactive

Results for O=c1ccc(-c2ccccc2)c2n1C[C@H]1C[C@@H]2CN(S(=O)(=O)c2cccs2)C1 ?
IP6K1 inhibitor: 0.4; KDM5B inh: inconclusive
